Experimental data: PubChem BioAssay (EPA / NIEHS)
Values joined by “and” are separate entries in the source; they are usually repeats but may differ in a detail not shown here. Equal values may be shown once. Records with an inconclusive call do not appear. Active and inactive are the calls of the source. How the source made its calls, unless noted: active means hit-call score of the fitted dose curve at least 0.9, where 1 is the maximum; inactive means score below 0.9.

Key:
[1] = read-out: Tumor necrosis factor receptor 1 (TNFRSF1A), TNFRSF1A (gene 7132); assay: LTEA_HepaRG_TNFRSF1A: Life Technologies and Expression Analysis (LTEA) Assay for Tumor necrosis factor receptor 1 (TNFRSF1A) using HepaRG (AID 2283535); details: mRNA level, 48 h; actives raise or lower the signal
Summary of the method: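 Differentiated human HepaRG cells were exposed in duplicate for 48 h in serum-free induction medium to eight concentrations (top 100 uM, half-log steps, 0.5% DMSO). TNFRSF1A mRNA was quantified by qRT-PCR, normalized to ACTB, GAPDH and POLR2A, then fitted bidirectionally against DMSO.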

[2] = read-out: Thyroid Hormone Responsive (THRSP), THRSP (gene 7069); assay: LTEA_HepaRG_THRSP: Life Technologies and Expression Analysis (LTEA) Assay for Thyroid Hormone Responsive (THRSP) using HepaRG (AID 2283536); details: mRNA level, 48 h; actives raise or lower the signal
Summary of the method: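 mRNA induction or loss relative to 0.5% DMSO vehicle was fitted bidirectionally across an eight-point curve whose highest exposure was 100 uM. Human HepaRG liver cells received chemicals in duplicate over 48 h before RNA extraction.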

[3] = read-out: Cellular tumor antigen p53 (Homo sapiens) (UniProt P04637); assay: LTEA_HepaRG_TP53: Life Technologies and Expression Analysis (LTEA) Assay for Tumor Protein P53 (TP53) using HepaRG (AID 2283537); details: mRNA level, 48 h; actives raise or lower the signal
Summary of the method: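 Gain or loss of TP53 mRNA signal is scored relative to 0.5% DMSO after 48 h chemical treatment of HepaRG liver cells, tested in duplicate at eight half-log concentrations up to 100 uM.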

[4] = read-out: UDP glucuronosyltransferase (UGT1A1), UGT1A1 (gene 54658); assay: LTEA_HepaRG_UGT1A1: Life Technologies and Expression Analysis (LTEA) Assay for UDP glucuronosyltransferase (UGT1A1) using HepaRG (AID 2283538); details: mRNA level, 48 h; actives raise or lower the signal
Summary of the method: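 Differentiated human HepaRG cells in serum-free induction medium were exposed in duplicate for 48 h to eight half-log concentrations up to 100 uM in 0.5% DMSO. UGT1A1 mRNA was quantified by TaqMan qRT-PCR, normalized to ACTB, GAPDH and POLR2A, and fitted bidirectionally against DMSO.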

[5] = read-out: UDP glucuronosyltransferase (UGT1A6), UGT1A6 (gene 54578); assay: LTEA_HepaRG_UGT1A6: Life Technologies and Expression Analysis (LTEA) Assay for UDP glucuronosyltransferase (UGT1A6) using HepaRG (AID 2283539); details: mRNA level, 48 h; actives raise or lower the signal
Summary of the method: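 Human HepaRG cells were dosed for 48 h in serum-free induction medium with 0.5% DMSO vehicle, eight-point half-log series from 100 uM, in duplicate. UGT1A6 mRNA was measured by qRT-PCR, normalized to ACTB, GAPDH, POLR2A, and fitted bidirectionally against DMSO.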

[6] = read-out: X-box binding protein 1 (XBP1), XBP1 (gene 7494); assay: LTEA_HepaRG_XBP1: Life Technologies and Expression Analysis (LTEA) Assay for X-box binding protein 1 (XBP1) using HepaRG (AID 2283540); details: mRNA level, 48 h; actives raise or lower the signal
Summary of the method: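 Differentiated human HepaRG cells in serum-free induction medium were exposed in duplicate for 48 h to eight half-log concentrations up to 100 uM in 0.5% DMSO. XBP1 mRNA was quantified by qRT-PCR, normalised to ACTB, GAPDH and POLR2A, with bidirectional fitting against DMSO.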

[7] = LTEA_HepaRG_LDH_cytotoxicity: Cytotoxicity Assessment in the Life Technologies and Expression Analysis (LTEA) Assay (AID 2283563; active means hit-call score of the fitted dose curve at least 0.9, where 1 is the maximum;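 on AC50: LDH activity released into spent culture medium as a marker of cell death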)
Summary of the method: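 Differentiated human HepaRG cells, plated 48 h beforehand, were switched to serum-free induction medium and exposed for 48 h to eight half-log concentrations (top 100 uM) in 0.5% DMSO. LDH was measured in spent medium; activity was fitted relative to DMSO vehicle.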

[8] = ATG_XTT_Cytotoxicity: Cytotoxicity Assessment in the Attagene TRANS-FACTORIAL HepG2 Assay (AID 2283584; active means hit-call score of the fitted dose curve at least 0.9, where 1 is the maximum)
Summary of the method: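 HepG2 human liver cells, transiently transfected with multiple GAL4-UAS reporter units, were dosed and read at 24 h by XTT as cell number. Loss of signal was fitted relative to DMSO negative control baseline.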

[9] = TOX21_p53_BLA_p2_viability: Viability Assessment in the Tox21 HCT-116 p53 Agonism Beta-lactamase Assay, Phase 2 (AID 2283591; active means hit-call score of the fitted dose curve at least 0.9, where 1 is the maximum;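 further: compound exposure lasted 16 h at 37 °C; actives lower the ATP signal meaning cytotoxicity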)
Summary of the method: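 Cytotoxicity readout: CellTiter-Glo ATP luminescence, 30 min at room temperature, after the beta-lactamase read. Cells were HCT116 exposed 16 h at 37C to compounds pin-transferred at 217-fold dilution from DMSO stocks.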

Measured: AC50

Cellular tumor antigen p53 (Homo sapiens), sequence (P04637 whole entry, looked up): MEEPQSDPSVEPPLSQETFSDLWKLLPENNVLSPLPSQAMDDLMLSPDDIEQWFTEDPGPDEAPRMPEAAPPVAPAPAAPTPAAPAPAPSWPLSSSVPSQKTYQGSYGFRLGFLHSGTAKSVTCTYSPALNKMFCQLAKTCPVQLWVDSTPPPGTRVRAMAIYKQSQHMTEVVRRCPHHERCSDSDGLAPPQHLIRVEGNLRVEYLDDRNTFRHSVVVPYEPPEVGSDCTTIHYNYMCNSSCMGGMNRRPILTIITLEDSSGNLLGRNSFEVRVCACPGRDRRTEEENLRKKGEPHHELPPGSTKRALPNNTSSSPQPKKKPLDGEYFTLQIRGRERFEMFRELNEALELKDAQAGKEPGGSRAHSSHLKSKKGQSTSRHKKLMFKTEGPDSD

CCCCCCCCCCCO
inactive: [1] | [2] | [3] | [4] | [5] | [6] | [7] | [8] | [9]

O=CCCCC=O
inactive: [1] | [2] | [3] | [4] | [5] | [6] | [7] | [8] | [9]

c1ccc2n[nH]nc2c1
inactive: [1] | [2] | [3] | [4] | [5] | [6] | [7] | [8] | [9]

CCO[Si](CCCNC(N)=O)(OCC)OCC
inactive: [1] | [2] | [3] | [4] | [5] | [6] | [7] | [8] | [9]

CC(C)(c1cc(Br)c(O)c(Br)c1)c1cc(Br)c(O)c(Br)c1
active: [3] 89.2 µM | [4] 78.2 µM | [7] 58.3 µM | [9] 35.7 µM and 46 µM
inactive: [1] | [2] | [5] | [6] | [8]

CCCCCCCCOC(=O)c1cc(O)c(O)c(O)c1
active: [9] 27.6 µM
inactive: [1] | [2] | [3] | [4] | [5] | [6] | [7] | [8]

O=C(OCCCCCCOC(=O)c1ccccc1)c1ccccc1
inactive: [1] | [2] | [3] | [4] | [5] | [6] | [7] | [8]

O=c1ccc2ccccc2o1
inactive: [1] | [2] | [3] | [5] | [6] | [7] | [9]
active: [4] 65.4 µM

O=C(Nc1ccc(Cl)cc1)Nc1ccc(Cl)c(Cl)c1
active: [1] 13.1 µM | [3] 12.4 µM | [4] 14.9 µM | [5] 13.5 µM | [6] 17.2 µM | [7] 24.9 µM
inactive: [2] | [8] | [9]

OCCO
inactive: [1] | [2] | [4] | [5] | [6] | [7] | [8] | [9]
active: [3] 9.97 µM

CCN(Cc1cccc(S(=O)(=O)O)c1)c1ccc(C(=C2C=CC(=[N+](CC)Cc3cccc(S(=O)(=O)O)c3)C=C2)c2ccccc2S(=O)(=O)[O-])cc1
active: [9] 19.4 µM
inactive: [1] | [2] | [3] | [4] | [5] | [6] | [7] | [8]

CC1(C)NC(=O)N(c2ccc([N+](=O)[O-])c(C(F)(F)F)c2)C1=O
active: [3] 78.2 µM
inactive: [1] | [2] | [4] | [5] | [6] | [7] | [8] | [9]

Cc1ncc(CO)c(CO)c1O
inactive: [1] | [2] | [3] | [4] | [5] | [6] | [8] | [9]

CCCCCCCCCCCC[N+](C)(C)C
active: [3] 81.9 µM | [4] 88.3 µM | [5] 89.9 µM | [7] 90.4 µM | [9] 85.2 µM and 79.6 µM and 73.5 µM
inactive: [1] | [2] | [6] | [8]

Cc1cn([C@H]2C[C@H](N=[N+]=[N-])[C@@H](CO)O2)c(=O)[nH]c1=O
inactive: [1] | [2] | [3] | [4] | [5] | [6] | [7] | [8] | [9]

CN(C)C(=O)C1(N2CCCCC2)CCN(CC[C@@]2(c3ccc(Cl)c(Cl)c3)CN(C(=O)c3ccccc3)CCO2)CC1
inactive: [6]
active: [1] 27.5 µM | [2] 24.2 µM | [3] 47.2 µM | [4] 27.6 µM | [5] 25.7 µM | [7] 20 µM | [9] 37.8 µM

C[C@]12CC[C@@H]3c4ccc(O)cc4CC[C@H]3[C@@H]1CCC2=O
inactive: [1] | [2] | [5] | [6] | [7] | [8]
active: [4] 5.13 µM

CC(O)CC(C)(C)O (configuration not stated)
inactive: [1] | [2] | [3] | [4] | [5] | [6] | [7] | [8]

CN1C(=O)CC[C@H]1c1cccnc1
inactive: [1] | [2] | [3] | [4] | [5] | [6] | [7] | [8] | [9]

OC12N=C(c3ccccc3)SC1Cc1cc(Cl)ccc12 (configuration not stated)
inactive: [1] | [5] | [7] | [9]
active: [2] 16.2 µM | [3] 26 µM | [4] 2.54 µM | [6] 3.94 µM
